The target of experiment [1] is Transcriptional activator Myb (Homo sapiens) (UniProt P10242). The experiment is described as follows: ATG_Myb_CIS: Attagene CIS-FACTORIAL HepG2 Assay for human Myeloblastosis (Myb) Proto-Oncogene Transcription Factor (AID 2282986). The note with it: HepG2 Attagene CIS-FACTORIAL Myb reporter transcription; actives raise or lower the signal. The gist of the method: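 Fluorescence signals from capillary electrophoresis of RT-PCR-amplified reporter cDNA give the read-out. Cells: HepG2 transfected with multiple cis-regulated reporter units. Exposure lasts 24 hours; DMSO defines baseline for gain or loss of signal.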

For experiment [2], the target named is Nuclear respiratory factor 1 (Homo sapiens) (UniProt Q16656). Description: ATG_NRF1_CIS: Attagene CIS-FACTORIAL HepG2 Assay for human Nuclear Respiratory Factor 1 (NRF1) Orphan Gene (AID 2282987). The note with it: HepG2 NRF1 cis-element reporter, Attagene multiplex; actives raise or lower the signal. The gist of the method:
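Transcriptional reporter readout, one component of a 52-endpoint multiplexed HepG2 panel. Exposure 24 h; mRNA detected via RT-PCR and fluorescent capillary electrophoresis; fitting in both directions against DMSO.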

Experiment [3] in a line: ATG_NFI_CIS: Attagene CIS-FACTORIAL HepG2 Assay for human Nuclear Factor I (NFI) (AID 2282989). As to conditions: HepG2 cis-regulatory reporter, NFI response element transcription; actives raise or lower the signal. The gist of the method: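 Transfected HepG2 liver cells, exposed 24 h, supplied total RNA for oligo(dT) reverse transcription and reporter-specific PCR. Labelled, HpaI-cut fragments were sized by capillary electrophoresis; DMSO set the baseline for bidirectional fitting.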

The target of experiment [4] is Myc proto-oncogene protein (Homo sapiens) (UniProt P01106). Description: ATG_Myc_CIS: Attagene CIS-FACTORIAL HepG2 Assay for human Myelocytomatosis (Myc) Proto-Oncogene Transcription Factor (AID 2282990). As to conditions: HepG2, Attagene cis-reporter transcription factor activity; actives raise or lower the signal. The method in brief:
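DMSO-normalised, bidirectionally fitted reporter mRNA signal. HepG2 cells transfected with cis reporter constructs, treated 24 h; transcripts detected by RT-PCR, 6-FAM primer extension and CE.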

A short description of experiment [5]: ATG_NF_kB_CIS: Attagene CIS-FACTORIAL HepG2 Assay for human Nuclear Factor Kappa B (NF-kB) (AID 2282991). The note with it: HepG2 Attagene cis-factorial NF-kB reporter mRNA; actives raise or lower the signal. The method in brief: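 HepG2, transient multi-reporter transfection, cis promoter elements (endogenous TFs). 24 h exposure. Total RNA → RT → PCR → 6-FAM label → HpaI → CE. Gain/loss vs DMSO.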

A short description of experiment [6]: ATG_NRF2_ARE_CIS: Attagene CIS-FACTORIAL HepG2 Assay for human Nuclear Factor Erythroid 2 Related Factor 2 (NFR2) response to Antioxidant Response Elements (ARE) (AID 2282992).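 As to AC50: reporter mRNA level measured by RT-PCR and capillary electrophoresis fluorescence.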 As to conditions: HepG2 Attagene ARE/NRF2 reporter, transcription factor activity; actives raise or lower the signal. The method in brief: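 Multiplexed reporter mRNA profiling in HepG2 after a 24 h chemical exposure. Curves fitted in both directions relative to DMSO negative control.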

Experiment [7] in a line: ATG_Oct_MLP_CIS: Attagene CIS-FACTORIAL HepG2 Assay for human Octamer-Binding Transcription Factor (Oct) (AID 2282993). As to conditions: HepG2 Attagene cis-factorial Oct reporter, mRNA; actives raise or lower the signal. The gist of the method:
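Using HepG2 cells bearing transfected cis-reporter constructs, mRNA induction was read after 24 h by fluorescent RT-PCR and capillary electrophoresis, with DMSO defining baseline for gain- or loss-of-signal fits.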

Experiment [8] can be described thus: BSK_3C_TissueFactor: BioMAP Diversity Plus: 3C Assay for Tissue Factor Biomarker Activity (AID 2282997). As to conditions: BioMAP 3C HUVEC, tissue factor biomarker readout; actives raise or lower the signal. The gist of the method: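 Primary human umbilical vein endothelial cells in the 3C system were exposed to test chemical for 24 h, then Tissue Factor measured by ELISA. Activity was fitted bidirectionally against DMSO as negative control and baseline.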

A short description of experiment [9]: BSK_3C_uPAR: BioMAP Diversity Plus: 3C Assay for Urokinase-type plasminogen activator receptor (uPAR) Biomarker Activity (AID 2282998). As to conditions: BioMAP 3C HUVEC, uPAR biomarker ELISA; actives raise or lower the signal. The gist of the method: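 In this endothelial cell-based assay, human umbilical vein primary cells were treated with chemicals and harvested at 24 h. uPAR was quantified using ELISA, with gains or losses fitted relative to DMSO controls.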
For orientation: ELISA stands for enzyme-linked immunosorbent assay.

Experiment [10] is described as follows: BSK_3C_VCAM1: BioMAP Diversity Plus: 3C Assay for Vascular cell adhesion molecule 1 (VCAM1) Biomarker Activity (AID 2282999). As to conditions: BioMAP 3C HUVEC, VCAM1 ELISA, cytokine-stimulated; actives raise or lower the signal. The gist of the method:
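Human umbilical vein endothelial cells were dosed with compound for 24 h, after which cell-surface VCAM-1 was quantified by ELISA. Bidirectional curve fitting used DMSO as negative control and activity baseline.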

Experiment [11] can be described thus: BSK_4H_Eotaxin3: BioMAP Diversity Plus: 4H Assay for Eotaxin 3 Biomarker Activity (AID 2283000).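 As to outcome: CCL26 protein level quantified by ELISA in parallel with SRB cytotoxicity check.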 As to conditions: primary human endothelial cells (HUVEC); actives raise or lower the signal. The method in brief:
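HUVEC, 24 h post-dose, ELISA for Eotaxin-3/CCL26. Gain or loss of signal fitted bidirectionally vs DMSO baseline.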

Experiment [12] deals with human Peroxisome Proliferator-activated Receptor alpha (PPARa), PPARA (gene 5465) (UniProt Q07869). Description: ATG_PPARa_TRANS: Attagene TRANS-FACTORIAL HepG2 Assay for human Peroxisome Proliferator-activated Receptor alpha (PPARa) (AID 2283001; active = hit-call score of the fitted dose curve at least 0.9, where 1 is the maximum). The method in brief: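 HepG2 cells transiently transfected with multiplexed GAL4-UAS reporter units and chimeric NR-Gal4 constructs were dosed for 24 h. Reporter mRNA was measured by RT-PCR with fluorescent labelling and capillary electrophoresis; gain of signal fitted against DMSO.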

Read-out in experiment [13]: Intercellular Adhesion Molecule 1 (ICAM1), ICAM1 (gene 3383)
Description: BSK_3C_ICAM1: BioMAP Diversity Plus: 3C Assay for Intercellular Adhesion Molecule 1 (ICAM1) Biomarker Activity (AID 2283003). The note with it: primary human endothelial cells (HUVEC); actives raise or lower the signal. The gist of the method:
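Human vascular endothelial primary cells, 3C conditions, 24 h treatment. ICAM-1 by ELISA.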

The target in experiment [14] is Retinoic acid receptor alpha (Homo sapiens) (UniProt P10276). Description: ATG_RARa_TRANS: Attagene TRANS-FACTORIAL HepG2 Assay for human Retinoic Acid Receptor alpha (RARa) (AID 2283005; active = hit-call score of the fitted dose curve at least 0.9, where 1 is the maximum). The method in brief: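 HepG2 cells transiently transfected with multiple reporter units expressing chimeric RARα-GAL4 fusion, with GAL4-UAS-driven reporters. After 24 h compound exposure, reporter mRNA induction quantified by RT-PCR and capillary electrophoresis with fluorescent labeling; gain-of-signal fitted relative to DMSO control.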

A short description of experiment [15]: BSK_3C_Proliferation: Cell Proliferation Assessment in the BioMAP Diversity Plus: 3C Assay (AID 2283006).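 As to AC50: potency may reflect either rise or fall in cell number versus DMSO.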 The note with it: primary human endothelial cells (HUVEC). The gist of the method: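 Proliferation of human vascular endothelial primary cells after 48 h dosing, quantified as SRB-stained protein at 560 nm relative to DMSO.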
Experiment [16] addresses Nuclear receptor subfamily 1 group I member 2 (Homo sapiens) (UniProt O75469). Description: ATG_PXR_TRANS: Attagene TRANS-FACTORIAL HepG2 Assay for human Pregnane X Receptor (PXR) (AID 2283008; active = hit-call score of the fitted dose curve at least 0.9, where 1 is the maximum). The method in brief: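 Measures mRNA induction of a GAL4-UAS-driven reporter in human HepG2 cells transiently expressing PXR fused to Gal4, following 24 h treatment. DMSO served as negative control and baseline.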

Experiment [17] concerns the target human Retinoic Acid Receptor gamma (RARg), RARG (gene 5916) (UniProt P13631). Description: ATG_RARg_TRANS: Attagene TRANS-FACTORIAL HepG2 Assay for human Retinoic Acid Receptor gamma (RARg) (AID 2283009; active = hit-call score of the fitted dose curve at least 0.9, where 1 is the maximum). The gist of the method:
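HepG2, RARg-GAL4 TRANS system, 24 h exposure; reporter mRNA by RT-PCR + CE fluorescence; increase over DMSO.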

The target of experiment [18] is human Peroxisome Proliferator-activated Receptor delta (PPARd), PPARD (gene 5467) (UniProt Q03181). The experiment is described as follows: ATG_PPARd_TRANS: Attagene TRANS-FACTORIAL HepG2 Assay for human Peroxisome Proliferator-activated Receptor delta (PPARd) (AID 2283002; active = hit-call score of the fitted dose curve at least 0.9, where 1 is the maximum). The method in brief:
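Measured quantity: GAL4-UAS reporter transcript induction in HepG2 after 24 h chemical dosing, with NR-Gal4 chimeras supplied by transient transfection. Detection by RT-PCR and capillary electrophoresis; upward fit against DMSO.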

The target in experiment [19] is Peroxisome proliferator-activated receptor gamma (Homo sapiens) (UniProt P37231). Description: ATG_PPARg_TRANS: Attagene TRANS-FACTORIAL HepG2 Assay for human Peroxisome Proliferator-activated Receptor-gamma (PPARg) (AID 2283007; active = hit-call score of the fitted dose curve at least 0.9, where 1 is the maximum). The gist of the method: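 Multiplexed reporter transcription units in HepG2, 24 h dosing, reporter transcripts quantified by fluorescent RT-PCR and capillary electrophoresis. Increase over DMSO scored.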

For experiment [20], the target named is Cellular tumor antigen p53 (Homo sapiens) (UniProt P04637). The experiment is described as follows: ATG_p53_CIS: Attagene CIS-FACTORIAL HepG2 Assay for human p53 Transcription Factor (AID 2282994). The note with it: HepG2 p53 cis-element reporter, Attagene mRNA; actives raise or lower the signal. The method in brief:
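Multiplexed reporter mRNA assay in human HepG2 liver cells; cis-regulated units report endogenous factor activity. Values come from bidirectional curve fitting against DMSO negative control after 24 h treatment.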

Records with an inconclusive call do not appear. The source made the active and inactive calls. The calls were made as follows, unless noted: active = hit-call score of the fitted dose curve at least 0.9, where 1 is the maximum; inactive = score below 0.9.

Sequence of Myc proto-oncogene protein (Homo sapiens) (P01106 whole entry, looked up): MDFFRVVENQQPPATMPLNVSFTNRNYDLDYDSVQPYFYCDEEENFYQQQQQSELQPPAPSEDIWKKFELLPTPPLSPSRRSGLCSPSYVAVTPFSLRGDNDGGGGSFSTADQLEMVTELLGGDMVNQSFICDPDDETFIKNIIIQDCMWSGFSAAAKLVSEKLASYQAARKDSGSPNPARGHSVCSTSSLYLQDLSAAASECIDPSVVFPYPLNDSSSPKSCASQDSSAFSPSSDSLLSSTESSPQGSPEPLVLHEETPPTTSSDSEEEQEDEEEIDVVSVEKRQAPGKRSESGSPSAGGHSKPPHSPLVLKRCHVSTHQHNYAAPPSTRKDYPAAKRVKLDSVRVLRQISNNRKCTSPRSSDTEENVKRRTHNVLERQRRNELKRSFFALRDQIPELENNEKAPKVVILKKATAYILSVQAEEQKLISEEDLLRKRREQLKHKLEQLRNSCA
Sequence of Nuclear receptor subfamily 1 group I member 2 (Homo sapiens) (O75469 whole entry, looked up, the tested form may be a part): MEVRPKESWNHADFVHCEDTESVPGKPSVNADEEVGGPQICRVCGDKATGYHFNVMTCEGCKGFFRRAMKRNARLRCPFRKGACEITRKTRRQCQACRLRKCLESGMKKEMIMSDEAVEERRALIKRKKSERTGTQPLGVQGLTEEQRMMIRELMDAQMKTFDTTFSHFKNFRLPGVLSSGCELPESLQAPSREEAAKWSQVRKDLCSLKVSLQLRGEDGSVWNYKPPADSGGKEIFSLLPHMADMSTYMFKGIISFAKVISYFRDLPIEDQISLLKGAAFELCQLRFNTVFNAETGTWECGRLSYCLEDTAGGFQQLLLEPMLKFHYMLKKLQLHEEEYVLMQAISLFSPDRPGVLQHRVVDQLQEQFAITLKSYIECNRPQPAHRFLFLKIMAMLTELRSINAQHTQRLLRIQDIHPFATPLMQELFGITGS
Sequence of Cellular tumor antigen p53 (Homo sapiens) (P04637 whole entry, looked up): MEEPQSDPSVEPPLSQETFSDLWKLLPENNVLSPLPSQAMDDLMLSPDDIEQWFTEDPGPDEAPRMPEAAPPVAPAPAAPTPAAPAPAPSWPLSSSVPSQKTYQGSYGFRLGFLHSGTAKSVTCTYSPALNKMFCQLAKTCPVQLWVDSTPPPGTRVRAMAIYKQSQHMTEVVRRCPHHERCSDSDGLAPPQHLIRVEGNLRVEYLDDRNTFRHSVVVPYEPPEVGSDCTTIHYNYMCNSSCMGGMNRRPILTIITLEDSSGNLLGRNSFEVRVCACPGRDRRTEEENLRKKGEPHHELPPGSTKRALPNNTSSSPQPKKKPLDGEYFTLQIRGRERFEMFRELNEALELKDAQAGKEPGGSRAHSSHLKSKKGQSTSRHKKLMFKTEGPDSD
Sequence of Peroxisome proliferator-activated receptor gamma (Homo sapiens) (P37231 whole entry, looked up): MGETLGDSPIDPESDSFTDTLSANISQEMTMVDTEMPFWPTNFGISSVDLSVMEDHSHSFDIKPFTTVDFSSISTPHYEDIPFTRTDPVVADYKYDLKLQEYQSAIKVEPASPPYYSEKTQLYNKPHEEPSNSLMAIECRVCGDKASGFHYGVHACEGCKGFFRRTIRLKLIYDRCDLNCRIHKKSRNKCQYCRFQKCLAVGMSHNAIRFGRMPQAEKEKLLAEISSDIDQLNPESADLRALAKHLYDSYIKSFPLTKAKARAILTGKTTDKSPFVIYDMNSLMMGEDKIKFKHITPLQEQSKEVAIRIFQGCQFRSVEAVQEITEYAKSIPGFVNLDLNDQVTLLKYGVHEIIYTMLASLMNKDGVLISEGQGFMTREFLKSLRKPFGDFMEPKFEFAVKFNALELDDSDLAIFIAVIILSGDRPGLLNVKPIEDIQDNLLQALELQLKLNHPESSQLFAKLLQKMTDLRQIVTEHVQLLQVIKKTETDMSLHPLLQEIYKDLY
Sequence of human Peroxisome Proliferator-activated Receptor delta (PPARd), PPARD (gene 5467) (Q03181 whole entry, looked up, the tested form may be a part): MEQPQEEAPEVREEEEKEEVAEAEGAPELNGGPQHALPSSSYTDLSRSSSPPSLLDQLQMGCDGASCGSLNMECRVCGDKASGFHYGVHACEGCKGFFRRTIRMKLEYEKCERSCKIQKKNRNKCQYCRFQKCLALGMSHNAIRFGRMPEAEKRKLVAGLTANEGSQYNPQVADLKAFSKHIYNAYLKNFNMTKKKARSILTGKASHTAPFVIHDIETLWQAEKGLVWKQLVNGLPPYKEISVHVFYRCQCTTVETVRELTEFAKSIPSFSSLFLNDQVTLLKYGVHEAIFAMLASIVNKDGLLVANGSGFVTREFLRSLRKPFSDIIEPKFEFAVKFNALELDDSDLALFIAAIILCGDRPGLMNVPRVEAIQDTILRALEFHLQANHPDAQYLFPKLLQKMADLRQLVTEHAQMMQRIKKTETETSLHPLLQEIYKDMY
Sequence of Transcriptional activator Myb (Homo sapiens) (P10242 whole entry, looked up): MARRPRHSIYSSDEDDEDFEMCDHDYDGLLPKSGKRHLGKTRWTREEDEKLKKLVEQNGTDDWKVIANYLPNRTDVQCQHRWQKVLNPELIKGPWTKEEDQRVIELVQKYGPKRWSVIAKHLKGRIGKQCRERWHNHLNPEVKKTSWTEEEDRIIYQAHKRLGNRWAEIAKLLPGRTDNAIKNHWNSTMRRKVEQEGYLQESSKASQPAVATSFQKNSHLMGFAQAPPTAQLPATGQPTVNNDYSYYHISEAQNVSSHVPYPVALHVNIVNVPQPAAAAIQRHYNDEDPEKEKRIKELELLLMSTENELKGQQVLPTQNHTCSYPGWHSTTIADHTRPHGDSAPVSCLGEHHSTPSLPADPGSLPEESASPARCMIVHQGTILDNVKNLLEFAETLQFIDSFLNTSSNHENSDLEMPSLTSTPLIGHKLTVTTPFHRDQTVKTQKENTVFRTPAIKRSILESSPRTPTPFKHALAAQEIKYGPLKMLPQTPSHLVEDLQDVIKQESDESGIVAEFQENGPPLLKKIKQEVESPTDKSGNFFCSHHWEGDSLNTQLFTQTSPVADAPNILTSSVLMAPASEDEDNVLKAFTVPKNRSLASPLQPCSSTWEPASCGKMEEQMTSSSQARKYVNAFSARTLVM
Sequence of Nuclear respiratory factor 1 (Homo sapiens) (Q16656 whole entry, looked up): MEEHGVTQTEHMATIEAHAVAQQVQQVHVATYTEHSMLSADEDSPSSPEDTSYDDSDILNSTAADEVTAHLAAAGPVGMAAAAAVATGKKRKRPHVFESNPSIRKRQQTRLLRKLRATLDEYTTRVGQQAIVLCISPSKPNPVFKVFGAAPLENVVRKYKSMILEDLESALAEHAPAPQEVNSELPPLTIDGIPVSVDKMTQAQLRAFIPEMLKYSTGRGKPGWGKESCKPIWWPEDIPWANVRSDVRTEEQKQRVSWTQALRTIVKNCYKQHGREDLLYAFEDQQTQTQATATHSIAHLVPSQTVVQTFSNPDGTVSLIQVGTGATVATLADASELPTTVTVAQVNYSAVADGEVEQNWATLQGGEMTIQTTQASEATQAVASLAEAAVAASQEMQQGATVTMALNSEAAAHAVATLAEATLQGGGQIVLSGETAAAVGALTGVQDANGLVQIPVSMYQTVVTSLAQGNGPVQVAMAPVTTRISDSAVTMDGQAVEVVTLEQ
Sequence of human Peroxisome Proliferator-activated Receptor alpha (PPARa), PPARA (gene 5465) (Q07869 whole entry, looked up, the tested form may be a part): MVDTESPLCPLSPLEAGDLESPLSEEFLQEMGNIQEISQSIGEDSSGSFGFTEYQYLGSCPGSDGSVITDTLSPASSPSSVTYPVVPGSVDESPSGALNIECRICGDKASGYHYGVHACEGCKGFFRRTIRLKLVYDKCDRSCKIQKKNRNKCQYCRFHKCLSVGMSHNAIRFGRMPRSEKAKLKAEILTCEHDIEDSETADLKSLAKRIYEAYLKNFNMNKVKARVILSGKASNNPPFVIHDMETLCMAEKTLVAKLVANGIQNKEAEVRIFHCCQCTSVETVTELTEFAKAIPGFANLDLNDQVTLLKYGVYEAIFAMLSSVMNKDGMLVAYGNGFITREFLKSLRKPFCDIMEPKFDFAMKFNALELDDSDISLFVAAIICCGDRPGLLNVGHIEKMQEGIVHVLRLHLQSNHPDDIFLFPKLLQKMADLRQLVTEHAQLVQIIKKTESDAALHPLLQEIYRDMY
Sequence of human Retinoic Acid Receptor gamma (RARg), RARG (gene 5916) (P13631 whole entry, looked up, the tested form may be a part): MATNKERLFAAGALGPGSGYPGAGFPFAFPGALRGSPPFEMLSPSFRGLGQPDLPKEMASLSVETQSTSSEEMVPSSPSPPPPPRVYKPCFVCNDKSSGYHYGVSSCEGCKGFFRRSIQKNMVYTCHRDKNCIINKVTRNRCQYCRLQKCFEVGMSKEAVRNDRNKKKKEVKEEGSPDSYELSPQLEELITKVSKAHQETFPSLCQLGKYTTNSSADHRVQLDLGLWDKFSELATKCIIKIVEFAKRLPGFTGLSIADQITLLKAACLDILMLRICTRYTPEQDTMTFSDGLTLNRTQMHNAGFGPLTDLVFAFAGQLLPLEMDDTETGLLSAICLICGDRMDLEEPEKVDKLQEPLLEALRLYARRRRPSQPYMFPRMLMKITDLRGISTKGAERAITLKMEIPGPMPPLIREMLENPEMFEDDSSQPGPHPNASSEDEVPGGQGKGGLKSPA
Sequence of Retinoic acid receptor alpha (Homo sapiens) (P10276 whole entry, looked up, the tested form may be a part): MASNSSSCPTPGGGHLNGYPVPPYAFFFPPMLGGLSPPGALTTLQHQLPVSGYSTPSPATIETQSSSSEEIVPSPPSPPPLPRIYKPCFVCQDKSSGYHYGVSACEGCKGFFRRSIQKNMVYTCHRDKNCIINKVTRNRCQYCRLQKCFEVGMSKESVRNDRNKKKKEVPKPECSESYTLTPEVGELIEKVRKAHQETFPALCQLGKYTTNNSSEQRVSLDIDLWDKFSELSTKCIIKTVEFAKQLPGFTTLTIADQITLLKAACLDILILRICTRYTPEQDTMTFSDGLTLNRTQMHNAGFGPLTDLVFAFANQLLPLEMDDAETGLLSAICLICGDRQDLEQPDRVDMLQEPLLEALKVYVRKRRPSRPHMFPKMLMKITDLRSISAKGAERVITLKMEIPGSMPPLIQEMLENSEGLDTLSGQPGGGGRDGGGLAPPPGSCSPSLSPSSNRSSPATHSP

Take `CN(C)C(=O)Cl`: the outcome in [1], in experiment [2], in experiment [3], in experiment [4], in experiment [5] and in experiment [6] was inactive. For the same compound, the outcome in experiment [7], in experiment [8], in [9], in experiment [10], in experiment [11] and in experiment [12] was inactive. Moreover, the outcome in [13], in [14], in experiment [15], in [16] and in [17] was inactive.

Consider `O=NN1CCCC1`, for which the compound was called inactive in [1], in experiment [2], in [3], in experiment [4], in experiment [5] and in experiment [6]. Besides, the result in experiment [7], in [12], in experiment [18], in experiment [19], in experiment [16] and in [17] was inactive.

Regarding `O=[N+]([O-])c1ccc(Cl)c(Cl)c1`, the call in [1], in experiment [2], in [3], in [4], in experiment [5] and in experiment [7] was inactive. The outcome in experiment [8], in [9], in experiment [10], in [11], in experiment [13] and in experiment [15] was inactive. The result in [17] was inactive. Also, the AC50 was 100 µM (active) in experiment [6] and 16 µM (active) in experiment [19].

Consider `OCC1CO1` (stereo not drawn), for which the compound was called inactive in experiment [1], in [2], in [3], in experiment [4], in experiment [6] and in experiment [7]. Besides, the call in experiment [20], in experiment [8], in experiment [9], in experiment [10], in experiment [11] and in [12] was inactive. Also, the compound was classed as inactive in experiment [18], in experiment [13], in experiment [15] and in experiment [19].

For `O=P1(N(CCCl)CCCl)NCCCO1` (stereo not drawn), the compound was classed as inactive in experiment [1], in experiment [2], in [3], in experiment [4], in experiment [5] and in experiment [6]. Also, the result in experiment [7], in experiment [8], in experiment [9], in experiment [10], in experiment [11] and in experiment [12] was inactive. The compound was called inactive in experiment [18], in experiment [13], in experiment [15], in experiment [19] and in [16].

For `O=C(O)CF`, the result in experiment [1], in experiment [2], in experiment [3], in experiment [4], in [6] and in [7] was inactive. Besides, in experiment [12], the compound was called inactive.

Turning to `Clc1ccc(Oc2ccccc2)cc1`, the outcome in [1], in [2], in [3], in [4], in experiment [5] and in experiment [7] was inactive. For the same compound, the compound was classed as inactive in [12], in [18], in experiment [19] and in experiment [16]. The AC50 in [6] was 177 µM (active).

As for `c1ccc2c(c1)Nc1ccccc1S2`, the result in experiment [1], in [2], in experiment [3], in [4], in experiment [7] and in [20] was inactive. The result in experiment [8], in experiment [9], in [10], in experiment [11], in experiment [12] and in experiment [18] was inactive. In experiment [13], the outcome was inactive. Also, the AC50 is 20.6 µM (active) in experiment [6], 21.6 µM (active) in [15], 26.7 µM (active) in experiment [19] and 11.1 µM (active) in experiment [16].

Regarding `N#Cc1cc([N+](=O)[O-])ccc1N`, the result in experiment [1], in experiment [2], in experiment [3], in [5], in experiment [7] and in experiment [20] was inactive. The outcome in experiment [9], in experiment [10], in experiment [12], in experiment [13], in experiment [15] and in experiment [19] was inactive. In addition, in experiment [16], the compound was called inactive. For the same compound, the AC50 was 27.2 µM (active) in experiment [6], 0.706 µM (active) in experiment [8] and 4.4 µM (active) in experiment [11].

By AC50 is commonly meant the concentration at which the activity in the assay is half-maximal.

These data come from PubChem BioAssay (EPA / NIEHS).
